The supplement of paper PMC10681739

Tests used:
ETS1 [1] = biological target: T1, ETS1 (UniProt P14921); test: ETS1 binding intensity (PBM fluorescence), ETS1 alone (arbitrary fluorescence units); higher = stronger binding; settings: ETS1 concentration 1 nM; RUNX1 concentration 0 nM
T1 sequence: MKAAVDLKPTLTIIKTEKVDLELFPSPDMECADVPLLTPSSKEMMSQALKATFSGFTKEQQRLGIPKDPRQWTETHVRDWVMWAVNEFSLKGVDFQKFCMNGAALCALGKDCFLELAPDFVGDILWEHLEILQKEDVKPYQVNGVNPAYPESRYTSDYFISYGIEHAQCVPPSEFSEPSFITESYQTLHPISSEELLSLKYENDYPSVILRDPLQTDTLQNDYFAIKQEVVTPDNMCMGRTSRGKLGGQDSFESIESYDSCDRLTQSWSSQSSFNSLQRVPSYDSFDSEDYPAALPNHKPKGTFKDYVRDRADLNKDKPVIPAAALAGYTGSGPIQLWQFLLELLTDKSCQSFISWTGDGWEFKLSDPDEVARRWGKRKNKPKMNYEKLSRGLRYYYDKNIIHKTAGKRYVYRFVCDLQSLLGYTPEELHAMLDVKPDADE

ETS1 [2] = biological target: T1, ETS1; test: ETS1 binding intensity (PBM fluorescence) in presence of RUNX1, normalised to ETS1-only experiment (arbitrary fluorescence units); higher = stronger binding; settings: ETS1 concentration 1 nM; RUNX1 concentration 25 nM

| Sequence | ETS1 binding intensity (ETS1 [1]) | ETS1 binding intensity (ETS1 [2]) |
| --- | --- | --- |
| GCGCGCTTCCGCCTTCATGCTAGCAACGCCCGCAGT | 566 | 560 |
| TATGACCAGGGGAGGGAAGTGACCACAGCATATCAC | 466 | 823 |
| AAGATGCCCCCTTCCGCTGGAAAGCGGTAATGCCCA | 724 | 705 |
| GTGCGGCGGGAAACGCGTTCCCCGGCAACCGCGCCC | 401 | 479 |
| AGGGTGTACTCGGAAGTTTCGAGTGGTTGCTTGGTT | 451 | 513 |
| TGTTGCACATGTTCAGGATGTGGTAGACAGCTTTCA | 1410 | 3040 |
| AGCACCCCACATCCTGCACCCCACAACCCAGATCCC | 510 | 546 |
| GTAGCCGGGTGTTCCGGAGCGCTGCGGGCAAAGCAG | 387 | 539 |
| GTTTCAGTATTTCCTGGTGCGGCGTACCACACCTAC | 620 | 566 |
| GCTTGTCTTCCGGTTTCGTCGCCGCCGCAGGCGCAC | 1730 | 1880 |
| CCACGTCCACAAAGGAAACCGCGGCCTGCCCGGGGA | 512 | 1390 |
| GACCTGACAACATCCTGGCGCAGTGGGTTGGCCCTG | 496 | 420 |
| GGGCTTCCGGCTGAACCCATGGCTGCGGGCTGTGCT | 445 | 329 |
| TAGGTTAGAATAAGAGGAAACCTCAAACCAGAACCC | 579 | 991 |
| ATGACTTCGAGGAAGTCTTCAGAAACCACAGGCTGA | 405 | 1430 |
| TGCCTCTTCCTGTGGCTGGGCTGTATCTGACCACAC | 503 | 462 |
| CTCCTGAGGAAGTAGTTACAGACACCACAGCGGAGG | 511 | 491 |
| TGCAGCCGCCGCGTCCGGTCCAGCCGCAGGGCCATG | 536 | 543 |
